Results from PubChem BioAssay (NCATS).
“And” between values parts separate entries of the source, which are not always exact repeats. Equal values may be shown once. Unmarked numbers belong to inactive results. Records with an inconclusive call do not appear. The source made the active and inactive calls. Unless noted, calls follow the shape of the dose curve; as a rule, active = well fitted curve in the direction sought with a large enough effect; inconclusive = small, poorly fitted or top-dose-only effect, or another doubt; inactive = no such curve, though single readings can be large; an effect the other way counts as inactive or inconclusive.

Legend:
[1] = Drug repurposing screens with cells derived from glioblastoma tumor samples (AID 1345199); conditions: GBM patient neurospheres viability, ATP luminescence, 48 h; also: nearly all actives have a fitted effect of over 40% in size; also: potency is read from the fitted curve at half-maximal effect; as to activity, negative = cell killing: % is scaled to controls: 0 for no effect and ±100 for the full control effect
Summary of the method: (§1)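 Primary testing used CD133+ neurospheres from four GBM patients, seven concentrations, 48 h exposure and ATP-based viability; confirmation added three slower-growing patient lines.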

astro = control astrocytes; assay: as above; conditions: viability, ATP luminescence, 48 h; series mostly up to 45.9 µM
Summary of the method: as §1

[2] = molecular target: Nuclear receptor subfamily 1 group I member 2 (Rattus norvegicus) (UniProt Q9R1A7); assay: qHTS assay for small molecule activators of the rat pregnane X receptor (rPXR) signaling pathway (AID 651751; call rule not given here; also: 0% is about no effect); conditions: rPXR reporter cells, luciferase (One-Glo), 24 h
[3] = qHTS assay for small molecule activators of the human pregnane X receptor (PXR) signaling pathway (AID 720659; call rule not given here; also: 0% is about no effect); conditions: DPX-2 HepG2 CYP3A4-luciferase, 24 h; series mostly up to 92.3 µM
[4] = qHTS assay to identify inhibitors of the type 1 interferon - major histocompatibility complex class I in skeletal muscle: Counter screen cell viability and HiBit confirmation (AID 1347412); conditions: iHSKM muscle cells + IFN-b, HiBiT or CellTiter-Glo, 24 h; Potency: HiBiT; Viability, at 45.9 µM (top of the series); also: % is scaled to controls: 0 for no effect and ±100 for the full control effect; nearly all actives have a fitted effect of over 60% in size
Summary of the method: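 Myoblasts (C25cl48, HLA-B HiBiT) seeded in medium without dexamethasone, IFN-b 4 ng/ml added except unstimulated columns; 1 hr later compounds pinned (12-pt 1:3, top 46 uM final). Incubated 24 hrs, lysed 10 min, luminescence measured.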

[5] = at 45.9 µM (top of the series), tumour line B
[6] = at 45.9 µM (top of the series), tumour line D
[7] = at 46.1 µM (top of the series), tumour line C
[8] = at 20 µM (top of the series), tumour line C
[9] = at 21.2 µM (top of the series), tumour line B

Nuclear receptor subfamily 1 group I member 2 (Rattus norvegicus), sequence (Q9R1A7 whole entry, looked up): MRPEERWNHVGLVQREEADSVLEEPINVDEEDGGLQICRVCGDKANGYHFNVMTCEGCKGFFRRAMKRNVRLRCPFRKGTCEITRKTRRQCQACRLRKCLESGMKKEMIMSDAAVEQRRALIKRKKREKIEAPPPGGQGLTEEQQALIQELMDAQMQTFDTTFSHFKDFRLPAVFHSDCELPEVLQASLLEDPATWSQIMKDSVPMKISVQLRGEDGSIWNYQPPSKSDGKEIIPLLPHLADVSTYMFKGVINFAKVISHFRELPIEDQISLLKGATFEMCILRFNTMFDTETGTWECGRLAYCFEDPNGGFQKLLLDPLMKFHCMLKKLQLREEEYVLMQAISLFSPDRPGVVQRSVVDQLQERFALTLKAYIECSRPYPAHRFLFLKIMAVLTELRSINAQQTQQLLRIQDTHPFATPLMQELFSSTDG

C[C@@H]([C@H](O)c1ccccc1)N(C)C
activity, negative = cell killing [1, 5]: -6.97% | activity, negative = cell killing [1, 6]: -5.32% | Potency (astro): inactive

CCCC(C)C1(CC)C(=O)NC(=O)NC1=O (stereo not drawn)
activity, negative = cell killing [1, 5]: -11.9% | activity, negative = cell killing [1, 6]: 0.152% | activity, negative = cell killing [1, 7]: -8.48% | Potency (astro): inactive

CCC(=O)O[C@@](Cc1ccccc1)(c1ccccc1)[C@@H](C)CN(C)C
activity, negative = cell killing [1, 8]: 2.51% | activity, negative = cell killing [1, 9]: -6.39% | activity, negative = cell killing ([1]; at 21.2 µM (top of the series), tumour line D): -21.4% | Potency (astro): inactive

S=C=S
activity, negative = cell killing [1, 5]: -6.17% | activity, negative = cell killing [1, 6]: -16.5% | activity, negative = cell killing [1, 7]: -10.7% | Potency (astro): inactive | max response [2]: -0.686% | outcome [3]: inactive

C=CC[C@]1(O)CC[C@H]2[C@@H]3CCC4=CCCC[C@@H]4[C@H]3CC[C@@]21C
activity, negative = cell killing [1, 7]: -3.65% | Potency ([1]; tumour line A): 12.6 µM (active) | Potency (astro): inactive

ClC1=C(Cl)[C@]2(Cl)[C@@H]3[C@H]4C[C@H]([C@@H]5O[C@H]45)[C@@H]3[C@@]1(Cl)C2(Cl)Cl
activity, negative = cell killing [1, 5]: -22% | Potency ([1]; tumour line A): 11.2 µM (active) | Potency (astro): inactive

C[N+]1(C)[C@@H]2CC[C@H]1CC(OC(=O)c1c[nH]c3ccccc13)C2 (stereo partly drawn)
activity, negative = cell killing [1, 5]: -23.1% | activity, negative = cell killing [1, 7]: -27.7% | Potency (astro): inactive

CC(C)(C)c1cc(O)ccc1O
activity, negative = cell killing [1, 6]: -24.6% | activity, negative = cell killing [1, 7]: 3.11% | max response [2]: 3.84% and -2.04% and 0.779%

Clc1ccc(C(Cn2ccnc2)OCc2csc3c(Cl)cccc23)c(Cl)c1 (stereo not drawn)
activity, negative = cell killing [1, 8]: 2.67% | activity, negative = cell killing [1, 9]: -18.1% | Potency ([1]; tumour line A): 12.6 µM (active) | Potency (astro): inactive

C/C(=C\c1csc(C)n1)[C@@H]1C[C@@H]2O[C@]2(C)CCC[C@H](C)[C@H](O)[C@@H](C)C(=O)C(C)(C)[C@@H](O)CC(=O)O1
activity, negative = cell killing [1, 5]: -25.2% | activity, negative = cell killing [1, 6]: -19.9% | Potency [4]: inactive

Clc1ccc(C2(Cn3cncn3)OCCO2)c(Cl)c1
activity, negative = cell killing [1, 5]: -15.5% | activity, negative = cell killing [1, 6]: 0.916% | activity, negative = cell killing [1, 7]: -23.5% | Potency (astro): inactive

N#CN
activity, negative = cell killing [1, 5]: -13.5% | activity, negative = cell killing [1, 6]: -4.31% | activity, negative = cell killing [1, 7]: -5.37% | Potency (astro): inactive | max response [2]: 6.95% | outcome [3]: inactive

Cc1cccc(C(C)c2cnc[nH]2)c1C (stereo not drawn)
activity, negative = cell killing [1, 5]: -17.4% | activity, negative = cell killing [1, 6]: 6.82% | activity, negative = cell killing [1, 7]: -27% | Potency (astro): inactive

O=[N+]([O-])c1ccc(F)c([N+](=O)[O-])c1
activity, negative = cell killing [1, 5]: -29.6% | Potency ([1]; tumour line A): 20 µM (active) | Potency ([1]; tumour line C): 14.6 µM (active) | outcome [3]: inactive

CCOP(=O)(OCC)O/C(=C/Cl)c1ccc(Cl)cc1Cl
activity, negative = cell killing [1, 5]: -17.8% | activity, negative = cell killing [1, 6]: -23.4% | Potency ([1]; tumour line A): 12.6 µM (active) | Potency (astro): inactive

O=C1CCO1
activity, negative = cell killing [1, 5]: -1.82% | activity, negative = cell killing [1, 6]: 6.37% | activity, negative = cell killing [1, 7]: -10.3% | Potency (astro): inactive | max response [2]: -3.35% | outcome [3]: inactive

COC(COC(N)=O)C1=C(N2CC2)C(=O)C(C)=C(N2CC2)C1=O (stereo not drawn)
Potency (astro): 2.24 µM (active)

O=[N+]([O-])C(Br)(CO)CO
activity, negative = cell killing [1, 7]: -7.96% | Potency ([1]; tumour line A): 35.5 µM (active) | Potency (astro): 22.4 µM (active) | outcome [3]: inactive

c1csc(C2(N3CCCCC3)CCCCC2)c1
activity, negative = cell killing [1, 5]: -10.4% | activity, negative = cell killing [1, 6]: -7.27% | activity, negative = cell killing [1, 7]: -24.6% | Potency (astro): inactive
